{"source": "PubChem BioAssay (Tox21)", "note": "Several values for one entry are separate records, joined by “and”; a condition that tells them apart may be missing. Equal values may be shown once. Inconclusive results are not listed. Where a call stands in place of a potency, no number is given. Where a structure was tested more than once in an assay, its records may differ in their call. Activity calls are given as the source filed them. Calls come from the whole dose curve; as a rule, active = well fitted cell-killing curve with a large enough effect in the repeat runs; inconclusive = weak or mixed curves; inactive = flat fitted curve, though single readings scatter. Potency is the fitted concentration of half-maximal effect.", "data": [{"experiment": "qHTS RealTime-Glo MT Cell Viability Assay in HepG2 cells - 24 hour (AID 1224867); note: nearly all actives have a fitted effect of over 50% in size", "conditions": "RealTime-Glo luminescence; series mostly up to 76.8 µM", "text": "U.S. Tox21 Program National Center for Advancing Translational Sciences [NCATS] NIH Chemical Genomics Center [NCGC] U.S. Environmental Protection Agency [EPA] National Institutes of Environmental Health Sciences [NIEHS] National Toxicology Program [NTP] U.S. Food and Drug Administration [FDA] Tox21 Assay Overview: Measure of cell viability is critical in the cell-base assay. Analysis of cell viability is necessary for the characterization of cell responses to cytotoxic drugs and environmental stress. A RealTime-Glo MT Cell Viability Assay to monitor cell viability in real time of continues cell culture during 40 hours of compound treatment was used to screen Tox21 10K library compounds in HepG2 cells. The RealTime-Glo MT Cell Viability Assay is a nonlytic, homogeneous, bioluminescent method to measure cell viability in real time using a simple, plate-based method. The assay involves adding NanoLuc luciferase and a cell-permeant prosubstrate to cells in culture. Viable cells reduce the proprietary prosubstrate to generate a substrate for NanoLuc luciferase. This substrate diffuses from cells into the surrounding culture medium, where it is rapidly used by the NanoLuc Enzyme to produce a luminescent signal. The signal correlates with the number of viable cells, making the assay well suited for cytotoxicity studies.\nTox21 Assay Protocol Summary: The mixture of HepG2 cell suspension and reagents were dispensed at 600cells/6 ul/well in 1536-well tissue culture treated black solid bottom plates using a Multidrop dispenser. After the assay plates were incubated at a 37 C/5% CO2 incubator for 5 hours, 23 nL of compounds dissolved in DMSO, positive and negative controls was transferred to the assay plate by a pintool work station. The plates were incubated at 37 C for 40 hours. The luminescence intensity were measured at 0h, 8h, 16h, 24h, 32h and 40h time points using ViewLux plate reader during compound treatment.", "values": [{"smiles": "OCC#CCO", "Potency": "inactive"}, {"smiles": "CC1=CC[C@H]2C[C@@H]1C2(C)C", "Potency": "inactive"}, {"smiles": "CCOC(=O)C1OC1c1ccccc1", "note": "(stereo not given)", "Potency": "inactive"}, {"smiles": "O=C1CCCCC1", "Potency": "inactive"}, {"smiles": "CC1(C)O[C@@H]2C[C@H]3[C@@H]4C[C@H](F)C5=CC(=O)CC[C@]5(C)[C@H]4[C@@H](O)C[C@]3(C)[C@]2(C(=O)CO)O1", "Potency": "inactive"}, {"smiles": "NC(=O)/N=N/C(N)=O", "Potency": "inactive"}, {"smiles": "CCOC(=O)/C=C\\C(=O)OCC", "Potency": "inactive"}, {"smiles": "C=C(C)C(=O)OCCCCCC", "Potency": "inactive"}, {"smiles": "CNC[C@H](O)[C@@H](O)[C@H](O)[C@H](O)CO", "Potency": "inactive"}, {"smiles": "NCc1cccc(CN)c1", "Potency": "inactive"}, {"smiles": "C=CC(=O)OCCCCCCCC(C)C", "Potency": "inactive"}, {"smiles": "CC1COc2ccccc2N1C(=O)C(Cl)Cl", "note": "(stereo not given)", "Potency": "inactive"}, {"smiles": "CC(C)n1c(/C=C/[C@@H](O)C[C@@H](O)CC(=O)O)c(-c2ccc(F)cc2)c2ccccc21", "Potency": "inactive"}, {"smiles": "C/C=C(C)/C=C/C=C(C)C", "Potency": "inactive"}, {"smiles": "CC(C)(C)C1CCC(O)CC1", "note": "(stereo not given)", "Potency": "inactive"}, {"smiles": "COCC(=O)O", "Potency": "inactive"}, {"smiles": "CC(=O)CCc1ccccc1", "Potency": "inactive"}, {"smiles": "C[C@@H](O)[C@H]1C(=O)N2C(C(=O)O)=C(S[C@@H]3CN[C@H](C(=O)N(C)C)C3)[C@H](C)[C@H]12", "Potency": "inactive"}, {"smiles": "CCC(=O)O", "Potency": "inactive"}, {"smiles": "c1ccc2[nH]cnc2c1", "Potency": "inactive"}, {"smiles": "CCCCCCOC(C)=O", "Potency": "inactive"}, {"smiles": "c1ccc2ccccc2c1", "Potency": "inactive"}, {"smiles": "OC1CCCC1", "Potency": "inactive"}, {"smiles": "CC[Si](OC(C)=O)(OC(C)=O)OC(C)=O", "Potency": "inactive"}, {"smiles": "Cc1ccc(C(=O)O)o1", "Potency": "inactive"}, {"smiles": "O=C(Cl)c1c(Cl)c(Cl)c(C(=O)Cl)c(Cl)c1Cl", "Potency": "inactive"}, {"smiles": "CCCCCCCCCCCCN", "Potency": "inactive and 24.5 µM (active)"}, {"smiles": "Clc1ccc(Cl)c(Cl)c1Cl", "Potency": "inactive"}, {"smiles": "CC(=O)Nc1ccc(C(=O)O)cc1", "Potency": "inactive"}, {"smiles": "Cc1ccc(N)c(S(=O)(=O)O)c1", "Potency": "inactive"}, {"smiles": "Clc1cc(Cl)c(Cl)cc1Cl", "Potency": "inactive"}, {"smiles": "CCCCCC/C=C/CCCCCCCC(=O)O", "Potency": "inactive"}, {"smiles": "CC(C)(C)C(=O)C1C(=O)c2ccccc2C1=O", "Potency": "inactive"}, {"smiles": "NS(=O)(=O)c1cc2c(cc1Cl)NC=NS2(=O)=O", "Potency": "inactive"}, {"smiles": "CCc1ccccc1O", "Potency": "inactive"}, {"smiles": "COC(=O)c1ccc(C(=O)OC)cc1", "Potency": "inactive"}, {"smiles": "CCCCC(CC)COC(=O)/C=C\\C(=O)OCC(CC)CCCC", "note": "(stereo not given)", "Potency": "inactive"}, {"smiles": "O=C(O)c1ccc([N+](=O)[O-])cc1", "Potency": "inactive"}, {"smiles": "C=C1CC[C@H](O)CC1=C/C=C1\\CCC[C@]2(C)[C@@H]([C@H](C)/C=C/[C@H](C)C(C)C)CC[C@@H]12", "Potency": "inactive"}, {"smiles": "CCCCCCCCCC(=O)O", "Potency": "inactive"}]}]}
